In PMC7862700, “An all-to-all approach to the identification of sequence-specific readers for epigenetic DNA modifications on cytosine”:

Key:
Test in all cases: DAPPL (digital affinity profiling via proximity ligation, sequencing); 10 mM Tris-HCl pH 7.5, 50 mM NaCl, 1 mM DTT, 4% glycerol, room temperature, 30 min; GST-TFs on glutathione beads, 16-mer random dsDNA library, 0.1% formaldehyde crosslink after washing; high values mean tight binding
Settings in all cases: protein: recombinant; tags: N-terminal GST; dsDNA, one strand shown
[1] = target: T1, FLI1 (Homo sapiens, UniProt Q01543 1-452)
T1 sequence: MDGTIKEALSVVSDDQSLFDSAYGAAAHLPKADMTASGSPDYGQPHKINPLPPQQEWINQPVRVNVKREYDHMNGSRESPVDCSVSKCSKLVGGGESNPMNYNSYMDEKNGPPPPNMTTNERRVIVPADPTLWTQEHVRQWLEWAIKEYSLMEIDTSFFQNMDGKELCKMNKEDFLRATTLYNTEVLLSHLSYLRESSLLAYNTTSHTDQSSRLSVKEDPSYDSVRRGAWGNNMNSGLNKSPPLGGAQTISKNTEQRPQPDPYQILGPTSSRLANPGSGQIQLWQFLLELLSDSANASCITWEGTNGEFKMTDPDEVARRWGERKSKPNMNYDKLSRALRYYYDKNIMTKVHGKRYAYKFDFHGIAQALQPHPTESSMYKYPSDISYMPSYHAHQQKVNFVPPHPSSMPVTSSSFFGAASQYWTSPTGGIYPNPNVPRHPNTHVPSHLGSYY
Method in brief: (§1)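 Beads coated with glutathione captured GST-fused human transcription factors that had been expressed in yeast, and the factors were then given DNA barcodes and pooled with a tag-only sample. The pools were incubated with 200 nmole of a random double-stranded 16-mer DNA library in Tris/NaCl/DTT/glycerol buffer for 30 min at room temperature, washed, crosslinked with 0.1% formaldehyde and proximity-ligated with BsaI/T4 ligase at 37 °C for 1 h. PCR amplification and Illumina NextSeq500 sequencing came last. Binding signal is each hexamer's read frequency for a factor divided by its frequency for the tag-only sample.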

[2] = target: T2, ELK1 (Homo sapiens, UniProt P19419 1-428)
T2 sequence: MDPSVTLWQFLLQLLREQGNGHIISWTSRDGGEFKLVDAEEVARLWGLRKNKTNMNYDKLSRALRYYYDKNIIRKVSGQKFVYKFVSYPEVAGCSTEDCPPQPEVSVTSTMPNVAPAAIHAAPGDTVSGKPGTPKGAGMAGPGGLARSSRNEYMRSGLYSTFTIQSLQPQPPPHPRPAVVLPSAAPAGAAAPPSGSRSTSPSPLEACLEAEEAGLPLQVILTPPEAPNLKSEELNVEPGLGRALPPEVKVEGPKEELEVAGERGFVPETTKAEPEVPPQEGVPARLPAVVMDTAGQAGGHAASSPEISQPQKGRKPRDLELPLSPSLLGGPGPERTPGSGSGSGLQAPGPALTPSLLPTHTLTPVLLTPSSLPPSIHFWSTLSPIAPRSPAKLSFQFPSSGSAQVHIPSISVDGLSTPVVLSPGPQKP
Method in brief: as §1

[3] = target: T3, GABPA (Homo sapiens, UniProt Q06546 1-454)
T3 sequence: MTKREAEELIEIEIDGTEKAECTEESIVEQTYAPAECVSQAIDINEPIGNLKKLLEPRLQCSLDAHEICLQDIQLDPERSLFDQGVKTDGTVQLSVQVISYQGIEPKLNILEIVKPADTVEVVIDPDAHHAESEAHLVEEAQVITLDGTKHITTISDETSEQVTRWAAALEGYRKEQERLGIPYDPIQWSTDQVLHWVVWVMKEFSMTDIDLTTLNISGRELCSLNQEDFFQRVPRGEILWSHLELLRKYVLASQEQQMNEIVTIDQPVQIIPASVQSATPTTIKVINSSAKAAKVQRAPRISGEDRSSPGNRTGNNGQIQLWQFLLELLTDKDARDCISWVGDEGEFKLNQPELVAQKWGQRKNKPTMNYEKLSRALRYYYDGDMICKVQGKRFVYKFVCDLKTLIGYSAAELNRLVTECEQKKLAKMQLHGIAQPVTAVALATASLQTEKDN
Method in brief: as §1

[4] = target: T4, ERG (Homo sapiens, UniProt P11308 1-479)
T4 sequence: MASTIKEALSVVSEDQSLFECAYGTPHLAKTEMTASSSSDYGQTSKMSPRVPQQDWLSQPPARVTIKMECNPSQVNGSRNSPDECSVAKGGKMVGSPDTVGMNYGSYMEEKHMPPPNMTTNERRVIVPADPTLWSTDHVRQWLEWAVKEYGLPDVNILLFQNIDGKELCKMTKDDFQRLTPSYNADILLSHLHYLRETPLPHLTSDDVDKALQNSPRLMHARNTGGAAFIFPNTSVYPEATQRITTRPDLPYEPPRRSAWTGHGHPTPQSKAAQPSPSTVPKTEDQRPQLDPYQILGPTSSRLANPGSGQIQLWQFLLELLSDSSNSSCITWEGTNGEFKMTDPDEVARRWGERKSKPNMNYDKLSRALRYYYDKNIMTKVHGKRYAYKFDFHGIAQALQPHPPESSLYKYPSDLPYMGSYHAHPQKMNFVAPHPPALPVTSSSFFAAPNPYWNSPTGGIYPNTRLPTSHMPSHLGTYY
Method in brief: as §1

[5] = target: ELF1 (Homo sapiens, UniProt P32519 1-619)
Method in brief: as §1

[6] = target: T5, EHF (Homo sapiens, UniProt Q9NZC4 1-300)
T5 sequence: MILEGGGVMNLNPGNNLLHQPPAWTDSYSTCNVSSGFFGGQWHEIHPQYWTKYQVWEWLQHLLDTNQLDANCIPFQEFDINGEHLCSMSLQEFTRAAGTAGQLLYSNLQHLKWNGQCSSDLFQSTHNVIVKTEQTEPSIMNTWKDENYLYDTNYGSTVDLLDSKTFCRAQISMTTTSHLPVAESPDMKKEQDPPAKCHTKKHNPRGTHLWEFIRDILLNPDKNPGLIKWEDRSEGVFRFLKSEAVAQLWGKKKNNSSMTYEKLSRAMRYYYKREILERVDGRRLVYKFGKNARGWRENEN
Method in brief: as §1

[7] = target: SPI1 (Homo sapiens, UniProt P17947 1-270)
Method in brief: as §1

[8] = target: SPIB (Homo sapiens, UniProt Q01892 1-262)
Method in brief: as §1

[9] = target: T6, ELK3 (Homo sapiens, UniProt P41970 1-407)
T6 sequence: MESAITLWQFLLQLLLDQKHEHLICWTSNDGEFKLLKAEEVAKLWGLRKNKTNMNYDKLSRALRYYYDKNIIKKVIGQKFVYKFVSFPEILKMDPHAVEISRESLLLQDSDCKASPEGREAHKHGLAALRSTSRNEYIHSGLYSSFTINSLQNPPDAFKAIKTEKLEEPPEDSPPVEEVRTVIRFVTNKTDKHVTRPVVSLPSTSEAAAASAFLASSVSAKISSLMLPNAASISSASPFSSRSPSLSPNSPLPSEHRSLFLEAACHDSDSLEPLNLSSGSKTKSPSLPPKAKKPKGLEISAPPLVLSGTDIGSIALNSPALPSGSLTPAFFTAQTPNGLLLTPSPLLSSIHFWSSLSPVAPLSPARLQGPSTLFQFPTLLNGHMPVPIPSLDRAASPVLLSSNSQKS
Method in brief: as §1

[10] = target: T7, FEV (Homo sapiens, UniProt Q99581 1-238)
T7 sequence: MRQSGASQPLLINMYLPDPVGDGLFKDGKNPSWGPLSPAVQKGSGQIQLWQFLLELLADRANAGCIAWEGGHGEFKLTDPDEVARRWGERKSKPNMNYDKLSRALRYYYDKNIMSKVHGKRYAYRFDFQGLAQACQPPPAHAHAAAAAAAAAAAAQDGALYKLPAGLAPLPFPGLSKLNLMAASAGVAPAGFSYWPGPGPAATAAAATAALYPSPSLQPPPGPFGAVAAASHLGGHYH
Method in brief: as §1

[11] = target: ETV5 (Homo sapiens, UniProt P41161 1-510)
Method in brief: as §1

[12] = target: T8, SPIC (Homo sapiens, UniProt Q8N5J4 1-248)
T8 sequence: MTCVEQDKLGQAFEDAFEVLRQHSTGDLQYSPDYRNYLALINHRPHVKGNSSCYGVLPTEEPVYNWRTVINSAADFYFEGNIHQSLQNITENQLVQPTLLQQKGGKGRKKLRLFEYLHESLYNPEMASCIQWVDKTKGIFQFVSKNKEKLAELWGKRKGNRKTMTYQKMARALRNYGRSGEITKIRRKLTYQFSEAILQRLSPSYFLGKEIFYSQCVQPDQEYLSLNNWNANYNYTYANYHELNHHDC
Method in brief: as §1

[13] = target: ELF4 (Homo sapiens, UniProt Q99607 1-663)
Method in brief: as §1

[14] = target: T9, ELK4 (Homo sapiens, UniProt P28324-2 1-405)
T9 sequence: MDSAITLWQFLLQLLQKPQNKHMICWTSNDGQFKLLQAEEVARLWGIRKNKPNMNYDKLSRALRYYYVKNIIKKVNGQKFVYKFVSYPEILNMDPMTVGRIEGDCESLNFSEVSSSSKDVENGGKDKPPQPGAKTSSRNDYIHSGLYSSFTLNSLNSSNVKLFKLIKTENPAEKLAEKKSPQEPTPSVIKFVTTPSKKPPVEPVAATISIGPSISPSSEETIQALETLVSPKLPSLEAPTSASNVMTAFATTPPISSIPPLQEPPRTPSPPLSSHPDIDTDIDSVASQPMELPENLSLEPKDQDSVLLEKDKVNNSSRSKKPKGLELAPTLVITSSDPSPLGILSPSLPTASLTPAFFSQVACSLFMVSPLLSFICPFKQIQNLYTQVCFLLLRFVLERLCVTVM
Method in brief: as §1

[15] = target: T10, ETV2 (Homo sapiens, UniProt O00321 1-342)
T10 sequence: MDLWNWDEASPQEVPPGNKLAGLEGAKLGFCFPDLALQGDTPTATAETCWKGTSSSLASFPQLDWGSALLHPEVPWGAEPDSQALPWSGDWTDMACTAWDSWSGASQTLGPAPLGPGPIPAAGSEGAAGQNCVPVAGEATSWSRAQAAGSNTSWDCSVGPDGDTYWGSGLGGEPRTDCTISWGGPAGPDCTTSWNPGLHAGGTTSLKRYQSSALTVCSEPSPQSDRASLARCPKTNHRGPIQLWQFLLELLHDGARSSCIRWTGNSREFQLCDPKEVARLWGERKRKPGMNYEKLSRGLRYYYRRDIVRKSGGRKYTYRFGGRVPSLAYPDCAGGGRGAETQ
Method in brief: as §1

[16] = target: T11, ELF3 (Homo sapiens, UniProt P78545 1-371)
T11 sequence: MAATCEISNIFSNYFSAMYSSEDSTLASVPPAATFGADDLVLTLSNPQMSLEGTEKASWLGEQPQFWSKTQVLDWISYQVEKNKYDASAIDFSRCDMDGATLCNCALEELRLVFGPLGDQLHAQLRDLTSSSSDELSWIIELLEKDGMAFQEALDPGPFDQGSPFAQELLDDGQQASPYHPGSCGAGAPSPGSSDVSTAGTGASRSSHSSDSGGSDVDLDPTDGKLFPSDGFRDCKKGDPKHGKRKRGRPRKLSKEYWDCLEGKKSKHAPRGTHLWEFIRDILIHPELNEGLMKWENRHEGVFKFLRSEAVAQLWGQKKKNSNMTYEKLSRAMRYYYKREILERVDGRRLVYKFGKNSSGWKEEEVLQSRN
Method in brief: as §1

[17] = target: ETV1 (Homo sapiens, UniProt P50549 1-477)
Method in brief: as §1

Sequence of ELF4 (Q99607 whole entry): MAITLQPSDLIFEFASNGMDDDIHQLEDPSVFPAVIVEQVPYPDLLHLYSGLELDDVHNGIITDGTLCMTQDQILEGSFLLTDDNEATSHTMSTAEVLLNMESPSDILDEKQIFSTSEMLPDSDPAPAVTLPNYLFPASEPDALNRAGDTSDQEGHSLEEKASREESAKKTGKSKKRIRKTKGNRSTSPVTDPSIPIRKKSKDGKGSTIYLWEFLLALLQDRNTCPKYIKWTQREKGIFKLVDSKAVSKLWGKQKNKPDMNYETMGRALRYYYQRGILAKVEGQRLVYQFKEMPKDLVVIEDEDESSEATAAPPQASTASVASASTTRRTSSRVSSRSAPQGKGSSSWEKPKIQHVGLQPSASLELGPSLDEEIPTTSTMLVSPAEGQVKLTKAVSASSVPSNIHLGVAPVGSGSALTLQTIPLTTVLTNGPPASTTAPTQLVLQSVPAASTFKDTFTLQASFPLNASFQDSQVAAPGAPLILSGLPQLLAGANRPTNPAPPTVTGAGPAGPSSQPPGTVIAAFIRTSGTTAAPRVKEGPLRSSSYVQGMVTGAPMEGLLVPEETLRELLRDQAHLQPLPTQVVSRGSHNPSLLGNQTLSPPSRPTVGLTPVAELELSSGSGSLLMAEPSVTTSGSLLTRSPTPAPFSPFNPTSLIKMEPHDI
Sequence of ETV5 (P41161 whole entry): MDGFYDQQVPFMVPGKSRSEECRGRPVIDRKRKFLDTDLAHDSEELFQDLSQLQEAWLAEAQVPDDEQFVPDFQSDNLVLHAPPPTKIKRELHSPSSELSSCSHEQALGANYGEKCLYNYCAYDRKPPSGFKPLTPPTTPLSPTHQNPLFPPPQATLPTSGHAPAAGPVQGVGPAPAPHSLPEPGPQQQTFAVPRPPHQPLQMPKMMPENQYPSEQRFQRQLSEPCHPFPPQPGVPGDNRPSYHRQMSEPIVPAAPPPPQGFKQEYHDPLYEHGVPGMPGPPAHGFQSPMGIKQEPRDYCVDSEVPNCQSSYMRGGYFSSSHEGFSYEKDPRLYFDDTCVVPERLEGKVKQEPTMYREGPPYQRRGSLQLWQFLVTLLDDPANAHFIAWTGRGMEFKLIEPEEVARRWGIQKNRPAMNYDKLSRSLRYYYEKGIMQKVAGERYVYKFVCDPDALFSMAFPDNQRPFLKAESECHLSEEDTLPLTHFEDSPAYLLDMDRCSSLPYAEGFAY
Sequence of SPIB (Q01892 whole entry): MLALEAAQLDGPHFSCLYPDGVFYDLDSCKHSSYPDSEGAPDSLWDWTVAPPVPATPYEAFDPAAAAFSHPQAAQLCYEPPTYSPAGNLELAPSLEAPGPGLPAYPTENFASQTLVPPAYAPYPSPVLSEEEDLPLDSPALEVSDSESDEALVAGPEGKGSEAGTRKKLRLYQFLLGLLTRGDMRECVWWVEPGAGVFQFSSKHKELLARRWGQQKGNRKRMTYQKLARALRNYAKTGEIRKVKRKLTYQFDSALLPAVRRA
Sequence of ELF1 (P32519 whole entry): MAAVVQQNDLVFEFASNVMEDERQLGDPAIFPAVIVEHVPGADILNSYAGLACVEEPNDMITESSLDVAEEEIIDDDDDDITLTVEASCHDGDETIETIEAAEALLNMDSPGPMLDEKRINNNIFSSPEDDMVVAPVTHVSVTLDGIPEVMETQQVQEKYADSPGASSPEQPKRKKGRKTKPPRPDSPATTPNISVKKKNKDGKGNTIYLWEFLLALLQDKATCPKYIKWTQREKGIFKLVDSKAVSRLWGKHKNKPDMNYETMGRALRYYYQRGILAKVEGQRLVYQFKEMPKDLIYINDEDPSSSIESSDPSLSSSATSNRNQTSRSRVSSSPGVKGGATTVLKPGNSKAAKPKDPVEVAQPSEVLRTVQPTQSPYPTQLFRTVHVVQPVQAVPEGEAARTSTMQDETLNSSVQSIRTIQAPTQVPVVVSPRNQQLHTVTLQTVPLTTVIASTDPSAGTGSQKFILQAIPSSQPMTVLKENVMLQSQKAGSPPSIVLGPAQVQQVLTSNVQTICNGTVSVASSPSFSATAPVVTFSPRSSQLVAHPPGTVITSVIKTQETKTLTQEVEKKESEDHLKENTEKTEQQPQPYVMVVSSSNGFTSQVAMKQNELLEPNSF
Sequence of ETV1 (P50549 whole entry): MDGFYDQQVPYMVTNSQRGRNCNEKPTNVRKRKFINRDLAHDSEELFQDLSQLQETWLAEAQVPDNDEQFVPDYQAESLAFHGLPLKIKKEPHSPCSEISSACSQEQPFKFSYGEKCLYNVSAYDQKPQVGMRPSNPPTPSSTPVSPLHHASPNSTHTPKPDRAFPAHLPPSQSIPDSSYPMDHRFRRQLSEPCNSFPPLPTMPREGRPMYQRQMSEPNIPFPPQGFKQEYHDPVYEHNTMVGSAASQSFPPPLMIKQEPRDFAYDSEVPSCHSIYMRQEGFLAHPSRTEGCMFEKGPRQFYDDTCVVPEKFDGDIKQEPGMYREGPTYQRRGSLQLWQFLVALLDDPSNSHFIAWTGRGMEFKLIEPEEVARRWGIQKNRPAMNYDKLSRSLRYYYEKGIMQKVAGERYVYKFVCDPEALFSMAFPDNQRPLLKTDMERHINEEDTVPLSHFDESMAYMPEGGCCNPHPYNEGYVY

Row | Sequence | binding signal [1] | binding signal [2] | binding signal [3] | binding signal [4] | binding signal [5] | binding signal [6] | binding signal [7] | binding signal [8] | binding signal [9] | binding signal [10] | binding signal [11] | binding signal [12] | binding signal [13] | binding signal [14] | binding signal [15] | binding signal [16] | binding signal [17]
1 | CGCTAC | 1.24 fold enrichment (6-mer frequency, TF over GST control) | 1.23 fold enrichment (6-mer frequency, TF over GST control) | 1.25 fold enrichment (6-mer frequency, TF over GST control) | 1.24 fold enrichment (6-mer frequency, TF over GST control) | 1.2 fold enrichment (6-mer frequency, TF over GST control) | 1.13 fold enrichment (6-mer frequency, TF over GST control) | 1.16 fold enrichment (6-mer frequency, TF over GST control) | 1.13 fold enrichment (6-mer frequency, TF over GST control) | 1.28 fold enrichment (6-mer frequency, TF over GST control) | 1.18 fold enrichment (6-mer frequency, TF over GST control) | 1.15 fold enrichment (6-mer frequency, TF over GST control) | 1.18 fold enrichment (6-mer frequency, TF over GST control) | 1.24 fold enrichment (6-mer frequency, TF over GST control) | 1.2 fold enrichment (6-mer frequency, TF over GST control) | 1.25 fold enrichment (6-mer frequency, TF over GST control) | 1.24 fold enrichment (6-mer frequency, TF over GST control) | 1.27 fold enrichment (6-mer frequency, TF over GST control)
2 | CCTCAC | 1.29 fold enrichment (6-mer frequency, TF over GST control) | 1.3 fold enrichment (6-mer frequency, TF over GST control) | 1.26 fold enrichment (6-mer frequency, TF over GST control) | 1.22 fold enrichment (6-mer frequency, TF over GST control) | 1.22 fold enrichment (6-mer frequency, TF over GST control) | 1.28 fold enrichment (6-mer frequency, TF over GST control) | 1.28 fold enrichment (6-mer frequency, TF over GST control) | 1.21 fold enrichment (6-mer frequency, TF over GST control) | 1.33 fold enrichment (6-mer frequency, TF over GST control) | 1.27 fold enrichment (6-mer frequency, TF over GST control) | 1.25 fold enrichment (6-mer frequency, TF over GST control) | 1.11 fold enrichment (6-mer frequency, TF over GST control) | 1.31 fold enrichment (6-mer frequency, TF over GST control) | 1.16 fold enrichment (6-mer frequency, TF over GST control) | 1.24 fold enrichment (6-mer frequency, TF over GST control) | 1.2 fold enrichment (6-mer frequency, TF over GST control) | 1.27 fold enrichment (6-mer frequency, TF over GST control)
